Results filed as inconclusive are left out. Active and inactive are the calls of the source. The calls were made as follows: active = hit-call score of the fitted dose curve at least 0.9, where 1 is the maximum; inconclusive = response in the unintended direction; inactive = score below 0.9.

The nature of this assay: CLD_ACTIN_48hr: CellzDirect (CLD) Gene Expression Assay for Baseline Control (Actin) at 48 hours (AID 2283702). How it is done:
CLD_48hr is a cell-based, multiplexed-readout assay that uses hepatocyte, a human liver primary cell, with measurements taken at 48 hours after chemical dosing in a 96-well plate.CLD_ACTIN_48hr is one of 16 assay component(s) measured or calculated from the CLD_48hr assay. It is designed to make measurements of mRNA induction, a form of inducible reporter, as detected with chemiluminescence signals by Quantitative Nuclease Protection Assay (qNPA) technology.Data from the assay component CLD_ACTIN_48hr was analyzed at the endpoint, CLD_ACTIN_48hr, in the positive analysis fitting direction relative to DMSO as the negative control and baseline of activity. Using a type of inducible reporter, gain-of-signal activity can be used to understand changes in the reporter gene as they relate to the gene ACTA1. Furthermore, this assay endpoint can be referred to as a secondary readout, because this assay has produced multiple assay endpoints where this one serves a background control function. To generalize the intended target to other relatable targets, this assay endpoint is annotated to the background measurement intended target family, where subfamily is baseline control.
Human hepatocyte cultures were treated daily for two consecutive days with fresh dosing solutions containing appropriate concentrations of the 320 ToxCast chemicals (chemical identities were blinded to CellzDirect and other ToxCast collaborators), vehicle control (0.2% DMSO), and positive control inducers as summarized in Table 1. Due to the large number of treatment groups and chemicals examined, the ToxCast chemicals were divided into two groups (spanning two independent cultures of hepatocytes from separate donor preparations (Hu778: ToxCast plates 1 and 2; Hu776: ToxCast plates 3 and 4). Each preparation of human hepatocyte cultures was treated with respective vehicle control, medium only control, set of six positive controls/reference chemicals for the five hepatic receptor pathways, and a subset of eight of the ToxCast chemicals (indoxacarb, pyrithiobac-sodium, norflurazon, cyhalofop-butyl, methomyl, thiram, acetochlor, and propiconazole). These replicate data, coupled with internal replicates designed within the blinded ToxCast chemical library, provided additional data to evaluate interindividual differences between hepatocyte preparations and their potential impact on chemical profiles.Cell morphology and integrity were evaluated using phase-contrast microscopy as an indicator of hepatocyte cell health (Tyson & Green, 1987). Cultures for each treatment group (i.e., media, vehicle [0.2% DMSO], positive control inducers [multiple concentrations], and the ToxCast chemicals [multiple concentrations]) were observed and cell morphology was assessed relative to vehicle control cultures at each harvest time point (0, 6, 24, or 48 h). […] Images were evaluated at the conclusion of the study to assess changes in cell integrity and account for the effects of chemical exposure on uncharacteristic changes in concentration-dependent gene expression profiles. The results from these determinations of apparent cytotoxicity were annotated (yes/no) alongside the corresponding qNPA data for reference.At the conclusion of each treatment period, hepatocyte cultures (96-well) were washed with 1 volume of HBSS, lysed by addition of 25 ul ArrayPlate lysis buffer (HTG, Tucson, AZ), and 70 ul/well of Denaturation Oil, denatured by incubation at 95C for 10 min, and frozen at approximately -70C until analysis by nuclease protection assay (qNPA) (Roberts et al., 2007). For qNPA analysis, cell lysates were thawed at 50C for approximately 30 min, qNPA probes were added, and samples were incubated at 95C for 10 min to begin the detection process by denaturing the target RNA, dissociating the duplexes and secondary structure hybridization. At the conclusion of the hybridization period, S1 nuclease reagent was added to each sample to digest all nonprotected nucleotides at 50C for 60-90 min. […]
For `O=P(O)(O)CCCl`, the result was inactive.

For `Cc1cnc(C2=NC(C)(C(C)C)C(=O)N2)c(C(=O)O)c1` (configuration not stated), the result was inactive.

For `Nc1c(Cl)c(Cl)nc(C(=O)O)c1Cl`, the call was inactive.

On to `CNC(=O)N(C)c1nnc(C(C)(C)C)s1`, for which the compound was called inactive.

Consider `O=C(Nc1ccccc1-c1ccc(Cl)cc1)c1cccnc1Cl`, for which the compound was classed as inactive.

For the compound `CCCCC(O)(Cn1cncn1)c1ccc(Cl)cc1Cl` (configuration not stated), the compound was classed as inactive.

Take `Cn1c(-c2ccccc2)cc(-c2ccccc2)[n+]1C`: the compound was called inactive.

With `Clc1cccc(C(Cl)(Cl)Cl)n1`, the outcome was inactive.

In the case of `COC(=O)NS(=O)(=O)c1ccc(N)cc1`, the compound was called inactive.

As to `Clc1nc(Cl)nc(Nc2ccccc2Cl)n1`, the outcome was inactive.

With `C=CCOC(=O)C(C)(C)OC(=O)c1cc(-n2c(=O)cc(C(F)(F)F)n(C)c2=O)ccc1Cl`, the call was inactive.

Turning to `COC(=O)NC(=S)Nc1ccccc1NC(=S)NC(=O)OC`, the outcome was inactive.

Regarding `N#Cc1c(Cl)cccc1Cl`, the result was inactive.

As for `CN=C=S`, the result was inactive.

`COc1ccc(-c2ccccc2)cc1NNC(=O)OC(C)C`: the outcome was inactive.

Regarding `Cc1nc(N(C)C)nc(OC(=O)N(C)C)c1C`, the compound was classed as inactive.

As for `CO/N=C(/C1=NOCCO1)c1ccccc1Oc1ncnc(Oc2ccccc2Cl)c1F`, the compound was called inactive.

Regarding `COc1cc(OC)nc(NC(=O)NS(=O)(=O)c2ncccc2OCC(F)(F)F)n1`, the compound was called inactive.

`CCSC(=O)N1CCCCCC1`: the outcome was inactive.

Take `CC(C)N1C(=O)c2ccccc2NS1(=O)=O`: the outcome was inactive.

Consider `CS(=O)(=O)c1ccc(C(=O)C2C(=O)CCCC2=O)c([N+](=O)[O-])c1`, for which the result was inactive.

Regarding `CCCCOCN(C(=O)CCl)c1c(CC)cccc1CC`, the call was inactive.

For the compound `C=C(C)CN(CC)c1c([N+](=O)[O-])cc(C(F)(F)F)cc1[N+](=O)[O-]`, the call was inactive.

On to `Nc1c(Cl)c(F)nc(OCC(=O)O)c1Cl`, for which the compound was called inactive.

In the case of `CCNC(=O)NC(=O)C(C#N)=NOC`, the compound was called inactive.

With `CCCC(=NOCC)C1=C(O)CC(CC(C)SCC)CC1=O` (configuration not stated), the outcome was inactive.

Regarding `CCOc1nc(C(Cl)(Cl)Cl)ns1`, the compound was called inactive.

Source of the values: PubChem BioAssay (EPA / NIEHS).
